HDAC3 inh: inhibitors of human histone deacetylase 3 | 320,000 tested, 0.15% active | recombinant HDAC3, fluorogenic peptide/trypsin coupled, fluorescence | inhibition, % at 8.3 µM | O15379; in the data active = inhibition above about 26%, passing the limit was not always enough
Target sequence (O15379 whole entry, looked up): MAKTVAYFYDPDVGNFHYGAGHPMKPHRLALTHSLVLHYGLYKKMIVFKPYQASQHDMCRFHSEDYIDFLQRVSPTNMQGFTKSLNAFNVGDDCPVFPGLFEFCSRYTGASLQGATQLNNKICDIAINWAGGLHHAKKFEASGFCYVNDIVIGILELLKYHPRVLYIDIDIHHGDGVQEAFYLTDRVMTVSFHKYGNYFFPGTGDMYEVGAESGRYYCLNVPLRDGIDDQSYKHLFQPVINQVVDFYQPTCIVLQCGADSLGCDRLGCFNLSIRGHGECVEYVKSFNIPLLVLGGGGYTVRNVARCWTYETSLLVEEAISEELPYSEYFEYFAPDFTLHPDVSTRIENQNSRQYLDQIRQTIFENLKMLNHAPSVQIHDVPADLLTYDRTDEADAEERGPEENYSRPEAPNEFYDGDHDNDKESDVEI
Rce1 inhib: inhibitors of yeast Ras-converting enzyme | 290,000 tested, 0.27% active | calls only | yeast membranes, quenched prenylated peptide cleavage fluorescence;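 active = fall in fluorescence gain of 50% or more versus controls, with final raw signal at or below 3038400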
Rtt109 Vps75: C. albicans Rtt109 histone acetyltransferase inhibition; 330,000 tested, 0.16% active; Q5AAJ8; purified Rtt109/Vps75, ThioGlo CoA-SH fluorescence, 4 h; AID 540336; inhibition, % at 34.9 µM;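 active = inhibition of at least 50% in every replicate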
ALR H2O2 inh: blocks human ALR sulfhydryl oxidase activity; AID 485317; P55789; purified ALR, DTT oxidation, H2O2 HRP-luminol luminescence; 290,000 tested, 3.8% active; inhibition, % (concentration not given with the values);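 active = mean replicate inhibition above about 79%, with every replicate also reaching it, limit read from the data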
Target sequence (P55789 whole entry, looked up): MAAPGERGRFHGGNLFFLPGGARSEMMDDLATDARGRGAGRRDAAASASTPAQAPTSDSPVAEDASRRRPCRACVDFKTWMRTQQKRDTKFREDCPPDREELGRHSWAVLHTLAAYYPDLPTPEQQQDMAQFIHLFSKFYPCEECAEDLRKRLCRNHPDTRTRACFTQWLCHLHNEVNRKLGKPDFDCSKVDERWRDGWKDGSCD
Efflux pump mplx: inhibitors of Candida antifungal efflux pumps expressed in yeast. inhibition, % at 10 µM. 330,000 tested, 0.44% active. S. cerevisiae Candida pump triplex, Nile Red efflux;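 active = plate passing quality check with inhibition over a set limit, or well fluorescence over plate mean plus 4 SD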;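 also: Nile Red retained in pooled yeast measured as flow cytometry median fluorescence; higher means more Nile Red kept so more efflux inhibition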
GRK2 aptamer HTS: inhibitors of human GRK2 displacing RNA aptamer; P25098; 330,000 tested, 0.59% active; inhibition of aptamer binding, % at 10 µM; bead flow cytometry, FAM-aptamer displacement from GRK2;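 active = inhibition of aptamer binding above 40%, roughly 3 SD of noise, on plates passing a quality check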;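 also: median bead fluorescence of bound FAM aptamer so fluorescent compounds give negative values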
GRK2 inh confirm: confirmation of human GRK2 inhibitors displacing RNA aptamer | aptamer displacement, % at 10 µM | 2,000 tested, 4% active | bead-bound GRK2, FAM-aptamer displacement, flow cytometry | shares compounds with GRK2 aptamer HTS;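 active = aptamer displacement above 40%, near three times the noise of non-fluorescent compounds, on plates passing quality checks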;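 also: negative values mostly reflect intrinsic compound fluorescence rather than true enhancement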
FAM quench CP1: aptamer fluorescence quenching in GRK2 counter-screen. shares compounds with GRK2 aptamer HTS. Carboxyfluorescein RNA aptamer on beads, flow cytometry quenching; hits give low values. fluorescence response (% of DMSO), % at 10 µM. 2,000 tested, under 10 active. AID 504580;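 active = compounds that quench the bead-bound fluorescent RNA probe, cutting fluorescence to under half of the solvent control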;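 also: counterscreen run without GRK2 so only probe quenching by compound is measured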
GRK2 confirm 2: confirmation of human GRK2 inhibitors binding RNA aptamer site; shares compounds with GRK2 aptamer HTS; bead-bound GRK2, FAM-aptamer displacement, flow cytometry; inhibition of aptamer binding, % at 10 µM; 360 tested, under 10 active; AID 504782;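 active = inhibition of aptamer binding above 40%, about triple the noise seen with nonglowing compounds, on plates passing quality control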;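 also: negative values mostly come from compounds that fluoresce themselves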
FAM quench SP: counter-screen for GRK2 binding hits: quenchers of fluorescent RNA aptamer; shares compounds with GRK2 aptamer HTS; carboxyfluorescein RNA aptamer beads, flow cytometry quenching; hits give low values; fluorescence response vs DMSO, % at 10 µM; 360 tested, under 10 active;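 active = response vs DMSO under 50%, meaning signal dropped by over half, treated as fluorescence quencher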;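 also: labelled aptamer on streptavidin beads without GRK2 as a quench counter-screen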
Hits are given with their value; i = inactive; ? = inconclusive; nt = not tested or not shown; + = active, no number. A selection: hits, their analogues and other compounds. The true share with any hit is near 4.5%.

SMILES	HDAC3 inh	Rce1 inhib	Rtt109 Vps75	ALR H2O2 inh	Efflux pump mplx	GRK2 aptamer HTS	GRK2 inh confirm	FAM quench CP1	others
O=C1Nc2ccc3c(c2C1=Cc1cc2c(cc1Br)OCO2)OCO3	nt	nt	i	nt	nt	nt	nt	nt
CCC1(c2ccccc2)NC(=O)N(CC(=O)Nc2ccc(N3CCCC3)cc2C)C1=O (centres undefined)	i	i	i	?	i	i	nt	nt
CC(=O)C1=C(O)C(=O)N(Cc2ccccc2)C1c1ccc(Cl)cc1 (centres undefined)	i	i	nt	i	i	i	nt	nt
O=C(CCN1C(=O)/C(=C/c2cccs2)SC1=S)Nc1ccc(O)cc1	i	i	i	i	i	i	nt	nt
CCN(c1ccccc1)S(=O)(=O)c1ccc(OC)c(NC(=O)c2cc(Cl)ccn2)c1	nt	nt	i	nt	nt	nt	nt	nt
CCc1c(O)nc(SCC(=O)Nc2ccccc2C)n(-c2ccc(C)cc2)c1=O	i	i	i	?	i	i	nt	nt
Cc1nn(C(=O)c2ccc([N+](=O)[O-])cc2)c(C)c1Br	i	nt	i	i	i	i	nt	nt
CCn1c(C)c(C)c2cc(C(=O)NC3CCCCCC3)ccc21	i	i	i	?	i	i	nt	nt
Cc1cc(C)n2nc(C(=O)OCC(=O)c3cc(C)n(C)c3C)nc2n1	i	i	i	i	i	41	i	i
Nc1nc(O)c(N=Nc2ccc(S(N)(=O)=O)cc2)c(=O)[nH]1	i	i	nt	i	i	44	i	i
CCN(CC)C(=O)CSc1nc2sc3c(c2c(=O)n1CCCOC)CCC3	i	i	i	nt	i	i	nt	nt	GRK2 confirm 2=i;FAM quench SP=i
Cc1cc2cc(CNC(=O)c3ccc4c(c3)OCO4)ccc2n1C	i	i	nt	i	i	i	i	i
O=C(c1ccc(CS(=O)Cc2ccc(Cl)cc2)o1)N1CCN(c2ccccn2)CC1 (centres undefined)	i	i	i	i	i	i	nt	nt
CN(C(=O)CCN1C(=O)/C(=C/c2ccccc2)SC1=S)C1CCS(=O)(=O)C1 (centres undefined)	i	i	i	i	i	72.0	i	i
CCOc1ccc(NC(=O)c2cc3ccccc3cc2O)cc1	i	i	i	nt	i	i	i	i
Nc1ccn(CC(=O)NCc2ccccn2)c(=O)n1	i	nt	i	i	i	77	i	i
CCCN1CCN(C(=O)C2CCN(S(=O)(=O)c3c(C)noc3/C=C/c3ccc(C)cc3)CC2)CC1	i	i	i	i	i	77	i	i
CCCCn1c(SCC(N)=O)nc2sc3c(c2c1=O)CCC3	i	i	i	i	i	i	nt	nt
COc1ccccc1N1CC(C(=O)Nc2ccc(N3CCOCC3)cc2)CC1=O (centres undefined)	i	nt	i	nt	i	i	nt	nt
COc1ccc(NC(=O)C2=CCN(S(=O)(=O)c3ccccc3)CC2)cc1OC	i	i	i	i	i	i	nt	nt
CC12CCC3C(CCC4N(CCO)CCC34C)C1CCC2O (centres undefined)	i	i	i	i	i	49	i	i
Cc1ccc(S(=O)(=O)N2CCN(C(=O)CN3C(=O)NC4(CCCC4)C3=O)CC2)c(C)c1	i	i	i	i	i	i	nt	nt
CCCN(CC(=O)Nc1ccccc1C)C(=O)/C=C/c1ccc(S(=O)(=O)N2CCCCCC2)cc1	i	i	i	i	i	i	nt	nt
O=C1NCCN(Cc2ccc(-c3ccccc3)cc2)C1CC(=O)N1CCN(CCO)CC1 (centres undefined)	i	i	i	i	i	100	i	i
N/C(=N\OC(=O)/C=C/c1ccccc1Cl)c1cccnc1	i	i	nt	i	i	75	i	i
SMILES	HDAC3 inh	Rce1 inhib	Rtt109 Vps75	ALR H2O2 inh	Efflux pump mplx	GRK2 aptamer HTS	GRK2 inh confirm	FAM quench CP1	others
Cc1cc(F)ccc1S(=O)(=O)N1CCCOC1CNC(=O)C(=O)NCc1ccncc1 (centres undefined)	i	i	i	i	i	i	nt	nt
COc1cc(OC)c2c(c1)OC(c1ccc(OC)c(OC)c1)C(O)C2=O (centres undefined)	i	i	i	nt	i	i	nt	nt
O=C(CCC(=O)N1CCN(c2ccccc2F)CC1)N1CCN(c2ccccc2)CC1	i	i	i	nt	i	i	i	i
CCCCC(CC)CNC(=O)CN1C(=O)NC2(CCc3ccccc32)C1=O (centres undefined)	i	nt	i	i	i	i	nt	nt
Cc1cc(C(=O)Nc2nncs2)oc1C	i	i	i	nt	i	90	i	i
Cc1ncc([N+](=O)[O-])n1S(=O)(=O)c1cc(Cl)ccc1Cl	i	i	i	i	i	i	nt	nt
COc1ccccc1CN1CC(C(=O)NCc2cc(F)cc(C(F)(F)F)c2)CCC1=O (centres undefined)	i	i	i	i	i	89.0	i	i
COC(=O)COc1ccsc1C(=O)OC	i	i	i	i	i	i	nt	nt
O=C(NC1CCCCC1)N1CCN(Cc2nc3ccccc3c(=O)[nH]2)CC1	i	i	i	i	i	i	nt	nt	GRK2 confirm 2=i;FAM quench SP=i
O=C(COc1cc(F)ccc1[N+](=O)[O-])NCCCc1ccccc1	i	i	i	i	i	i	nt	nt
Cc1nc2sc3c(c2c(=O)n1N)CCC3	i	i	i	i	i	i	nt	nt
CC1CCN(S(=O)(=O)c2cccc(-c3csc(-c4cccnc4)n3)c2)CC1	i	i	i	i	i	i	nt	nt
COc1ccc(CC(=O)NCc2ccc3c(c2)cc(C)n3C)cc1OC	i	i	i	i	i	i	i	i
CCCOc1ccccc1N1C(=O)CC(N(O)c2ccccc2)C1=O (centres undefined)	i	nt	i	97.1	i	49.0	i	i
N#C/C(=C\c1c(N2CCC(C(N)=O)CC2)nc2ccccn2c1=O)S(=O)(=O)c1ccc(Cl)cc1	i	i	i	i	i	41.0	i	i
CC12CCC(C(=O)Nc3nc4ccc(Br)cc4s3)(OC1=O)C2(C)C (centres undefined)	i	i	i	i	i	i	nt	nt
COc1ccccc1NS(=O)(=O)c1cccc(C(=O)OCC(=O)NC2CC2)c1	i	i	i	i	i	59	i	i
CC(C)N1CCN(Cc2ccncc2)CC1CCO (centres undefined)	i	i	i	i	i	i	nt	nt
CN(C(=O)Cc1c(C(=O)O)n(C)c2ccccc12)c1ccc(Cl)cc1	i	i	i	i	i	i	i	i
Cc1nn(C)cc1/C=N/O	i	i	i	i	i	i	nt	nt
O=C(O)c1ccc(N2CCCC2=O)cc1	i	i	i	i	i	52	i	i

From PubChem BioAssay
